Screens deposited in PubChem BioAssay by National Center for Advancing Translational Sciences (NCATS).
gsp ag = qHTS for Agonist of gsp, the Etiologic Mutation Responsible for Fibrous Dysplasia/McCune-Albright Syndrome: qHTS. gsp mutant cells, cAMP HTRF, 30 min. Potency, µM (top dose mostly 76.9 µM), without a hit: top-dose activation (cAMP increase), most hits filed as activators. 0.13% of 340,000 active; active means well fitted activation curve with a large enough effect; inconclusive means small, poorly fitted or top-dose-only effect, or another doubt; inactive means no such curve, though single readings can be large or run the other way; cell line not stated here;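 further: phosphodiesterase inhibitor Ro 20-1724 added with compounds to block cAMP breakdown; potency means the concentration at half of the fitted maximal effect; nearly all actives have a fitted effect of over 60% in size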
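Cells in DMEM/10% FBS with G418 were pretreated with compounds in DMSO plus […] (300 uM stock) for 30 min at 37C. cAMP was measured by HTRF (cAMP-d2 plus anti-cAMP antibody-K) after 30 min at room temperature.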
pAkt inh = HTS Assay for Inhibitors of Akt Phophorylation: Primary Screen | Neuro2A IGF-stimulated pAkt S473 HTRF, 20 min; hits give low values | activity change, % for hits at 50 µM | 0.32% of 360,000 active; in the data active means activity change below about -80%; inconclusive means mostly about -51% to -80%; further: on the % scale 0 is the no-effect control and ±100 the full control effect
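Neuro2A cells in DMEM with 0.5% FBS, overnight at 37 deg C, given compound at single 50 µM final, then IGF (6 nM final) for 20 min at 37 deg C. Lysed; phospho-Akt Ser473 by HTRF after 24 h, 665/615 ratio.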
gsp antag = qHTS for Antagonists of gsp, the Etiologic Mutation Responsible for Fibrous Dysplasia/McCune-Albright Syndrome: qHTS; Potency, µM (titrated, usually from 76.9 µM), for inactives: at the top dose activity change, negative = inhibition, hits mostly inhibitors; 0.4% of 340,000 active; gsp-mutant cells, cAMP HTRF, 30 min; calls by dose curve; cell line not stated here;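 further: intracellular cAMP measured with PDE inhibitor Ro 20-1724 present during compound exposure; potency means the concentration at half of the fitted maximal effect; on the % scale 0 is the no-effect control and ±100 the full control effect; nearly all actives have a fitted effect of over 65% in size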
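Measurement of cellular cAMP by homogeneous time-resolved fluorescence following a 30 min compound exposure at 37C. The PDE inhibitor […] was present throughout; the assay buffer was DPBS with 0.05% BSA and 0.005% Tween 20.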
RXFP1 antag = qHTS Assay for Antagonists of the Relaxin Receptor RXFP1; activity change, negative = inhibition, % at 57.5 µM; Relaxin receptor 1 (Homo sapiens), Q9HBX9; HEK293-RXFP1, relaxin-stimulated cAMP HTRF, 30 min; hits give low values; 0.59% of 350,000 active;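 active means activity change of -60% or lower, but not beyond a set lower limit; inconclusive means change between -60% and -40%, or beyond the set limit; inactive means change above -40%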; further: on the % scale 0 is the no-effect control and ±100 the full control effect
Target sequence (Q9HBX9 whole entry, looked up): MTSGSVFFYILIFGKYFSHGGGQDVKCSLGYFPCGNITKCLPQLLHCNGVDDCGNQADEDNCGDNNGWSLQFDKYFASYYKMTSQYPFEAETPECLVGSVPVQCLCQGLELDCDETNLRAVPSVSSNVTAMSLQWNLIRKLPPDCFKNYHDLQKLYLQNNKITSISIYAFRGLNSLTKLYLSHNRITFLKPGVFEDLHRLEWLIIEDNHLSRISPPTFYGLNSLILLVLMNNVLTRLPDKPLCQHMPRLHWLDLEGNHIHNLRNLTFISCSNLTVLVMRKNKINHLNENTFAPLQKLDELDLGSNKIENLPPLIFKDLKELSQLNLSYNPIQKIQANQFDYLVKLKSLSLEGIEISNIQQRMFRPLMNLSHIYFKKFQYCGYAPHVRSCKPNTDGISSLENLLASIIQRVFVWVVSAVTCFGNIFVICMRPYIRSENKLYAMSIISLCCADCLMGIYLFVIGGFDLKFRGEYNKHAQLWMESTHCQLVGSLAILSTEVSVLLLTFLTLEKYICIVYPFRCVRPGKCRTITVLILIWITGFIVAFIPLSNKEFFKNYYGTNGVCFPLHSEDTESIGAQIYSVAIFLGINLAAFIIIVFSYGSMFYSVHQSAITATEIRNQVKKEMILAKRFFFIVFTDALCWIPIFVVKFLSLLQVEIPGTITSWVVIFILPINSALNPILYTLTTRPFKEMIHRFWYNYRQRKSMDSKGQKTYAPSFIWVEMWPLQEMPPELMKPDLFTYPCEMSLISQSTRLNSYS
RXFP1 ag = qHTS Assay for Agonists of the Relaxin Receptor RXFP1; Potency, µM (doses to about 57.5 µM), for the others: top-dose activation, most hits filed as activators; Relaxin receptor 1 (Homo sapiens), Q9HBX9; HEK293T-RXFP1 cAMP TR-FRET, 30 min; response scale: percent of porcine relaxin response, buffer zero; 0.3% of 370,000 active; AID 2676, 2010; active means well fitted activation curve with a large enough effect; inconclusive means small, poorly fitted or top-dose-only effect; further: potency means the concentration at half of the fitted maximal effect; on the % scale 0 is the no-effect control and ±100 the full control effect; nearly all actives have a fitted effect of over 60% in size
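HEK293T cells stably expressing RXFP1 were pretreated with the PDE4 inhibitor Ro 20174, exposed to compounds for 30 min at 37C, lysed, and cAMP was read by TR-FRET. Data normalized to buffer (basal) and 29 nM porcine relaxin (100%).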
Numbers without * were called inactive; [ ] = dose if it differs, or a comment. Hits are enriched below; roughly 1.3% of the tested compounds scored in any of these assays.

How did CCOc1ccc(C2=C(C(=O)CC)Sc3nncn3N2C(=O)CC)cc1 do in these assays?
RXFP1 antag: inconclusive; RXFP1 ag: 2.8%

Results for COc1ccccc1CNC(=O)CCc1ccccc1 ?
gsp ag: -7.6%; pAkt inh: inactive; gsp antag: 5.5%; RXFP1 antag: 3.1; RXFP1 ag: 1.0%

How did CN(C)c1ccc(CNC(=O)CN2C(=O)C3CCCCN3c3ccc(C(=O)N4CCCC4)cc32)cc1 (stereo not given) do in these assays?
RXFP1 antag: 2.5; RXFP1 ag: -0.3%

Results for O=C1/C(=C/c2ccc([N+](=O)[O-])cc2)Oc2cc(O)ccc21 ?
gsp ag: 1.0%[15.4 µM]; pAkt inh: inactive; gsp antag: 22.4µM*; RXFP1 antag: -6.0; RXFP1 ag: -0.9%

How did COc1ccc(/C=N/NC(=O)c2cccc(Br)c2)cc1Cn1cc(Cl)cn1 do in these assays?
gsp ag: -3.0%; pAkt inh: -103.1%*; gsp antag: -9.9%; RXFP1 antag: -9.2; RXFP1 ag: -0.2%

What do the screens show for `C=CCOc1ccc(CNn2cn[nH]c2=S)cc1OCC`?
gsp ag: 11.2%; pAkt inh: -82.0%*; gsp antag: -4.3%; RXFP1 antag: -9.3; RXFP1 ag: 1.0%

How did CC(=O)c1cccc(NC(=O)c2sc(-n3nc(C)c(CCC(C)C)c3C)nc2C)c1 do in these assays?
RXFP1 antag: -14.4; RXFP1 ag: inconclusive

What do the screens show for `CN(C)CCC1(C2=CCCC2)CC/C(=C/c2ccc(Cl)cc2)C1=O` (stereo not given)?
gsp ag: inconclusive; pAkt inh: inactive; gsp antag: inconclusive; RXFP1 antag: -73.2*

What do the screens show for `CCOC(=O)N1CCN(S(=O)(=O)c2ccc(C)c(C)c2)CC1`?
gsp ag: 4.5%; pAkt inh: -99.0%*; gsp antag: 8.4%; RXFP1 antag: 0.6; RXFP1 ag: 0.0%

How did COC(=O)c1c(NC(=O)C2CCCCC2C(=O)O)sc2c1CCCCC2 (stereo not given) do in these assays?
gsp ag: 26.4%[15.4 µM]; pAkt inh: inactive; gsp antag: -27.4%; RXFP1 antag: -2.6; RXFP1 ag: 11.9%

What do the screens show for `O=C(O)c1ccc(-n2ncc(Cl)c(Cl)c2=O)cc1`?
gsp ag: 10µM*; pAkt inh: inactive; RXFP1 antag: 4.7

How did COc1ccc(CCC(=O)NCCc2csc(-c3cccc(C)c3)n2)cc1 do in these assays?
RXFP1 antag: -72.6*; RXFP1 ag: 0.9%

Results for Cc1ccc(Cl)cc1-n1ncc2c(Nc3cccc(C)c3C)ncnc21 ?
RXFP1 antag: -12.5; RXFP1 ag: 1.2%

How did NCCCC(N)CC(=O)NCC1NC(=O)C(CO)NC(=O)C(N)CNC(=O)C(C2CCN=C(N)N2)NC(=O)C(=CNC(N)=O)NC1=O (stereo not given) do in these assays?
RXFP1 antag: -13.2

Results for COc1cc(N2C(=O)C=CC2=O)ccc1N1C(=O)C=CC1=O ?
gsp ag: -0.1%; pAkt inh: inactive; gsp antag: 50.1µM*; RXFP1 antag: inconclusive

What do the screens show for `COCCNC(=O)c1cnn2c(C(F)(F)F)cc(-c3ccc(C)cc3)nc12`?
gsp ag: -77.6%; pAkt inh: inactive; gsp antag: 35.5µM*; RXFP1 antag: -12.1; RXFP1 ag: -0.9%

What do the screens show for `CCc1nc(N2CCN(C(=S)NCCCOC)CC2)c2c3c(sc2n1)CCCC3`?
gsp ag: -7.4%; pAkt inh: inactive; gsp antag: 7.08µM*; RXFP1 antag: -2.3; RXFP1 ag: 3.4%

How did Cc1c(C#N)c2ncn(CCCN(C)C)c(=O)c2n1-c1ccccc1 do in these assays?
gsp ag: -0.3%; pAkt inh: inactive; gsp antag: 6.4%; RXFP1 antag: -8.7; RXFP1 ag: 0.9%

What do the screens show for `CCSc1nnc(NC(=O)c2nc(S(=O)(=O)Cc3ccc(F)cc3)ncc2Cl)s1`?
gsp ag: -14.9%[15.4 µM]; pAkt inh: inactive; gsp antag: 39.8µM*; RXFP1 antag: inconclusive; RXFP1 ag: -1.1%

Results for O=C(COc1ncnc2cc([N+](=O)[O-])ccc12)N(CCc1ccccc1)Cc1ccccc1 ?
gsp ag: inconclusive; pAkt inh: inactive; gsp antag: 28.2µM*; RXFP1 antag: 0.1; RXFP1 ag: 10.0%

What do the screens show for `CCCCCCCCCCCCCC[N+](C)(C)Cc1ccccc1`?
RXFP1 antag: -26.5

Results for CC(C)c1cc(=O)oc2c3c4c(cc12)CCCN4CCC3 ?
gsp ag: -8.4%; pAkt inh: inactive; gsp antag: -1.5%; RXFP1 antag: -24.2; RXFP1 ag: 22.5%

How did COc1cc2c(cc1OC)C(C)N(C(=O)c1cc3c(s1)-c1c(C)cccc1OC3)CC2 (stereo not given) do in these assays?
gsp ag: -69.7%; pAkt inh: inactive; gsp antag: 35.5µM*; RXFP1 ag: 3.5%

What do the screens show for `CC(C)Cn1c(N)c(C(=O)COC(=O)c2c(F)cccc2F)c(=O)n(C)c1=O`?
gsp ag: 19.1%; pAkt inh: inactive; gsp antag: -41.7%; RXFP1 antag: -10.2; RXFP1 ag: 1.4%

Results for COc1ccc(-c2nn(-c3ccccc3)cc2/C=C2/SC(=S)N(CCC(=O)O)C2=O)c(C)c1 ?
gsp ag: -4.2%; pAkt inh: inactive; gsp antag: 31.6µM*; RXFP1 antag: -3.8; RXFP1 ag: 0.6%

Results for CC(=O)N(c1ccccc1C)C1CCCC1 ?
gsp ag: -3.0%[15.4 µM]; pAkt inh: inactive; gsp antag: 14.0%; RXFP1 antag: -15.3; RXFP1 ag: 3.0%

How did CCC(=O)NC(c1ccc([N+](=O)[O-])cc1)c1c(O)ccc2ccccc12 (stereo not given) do in these assays?
gsp ag: -67.0%; pAkt inh: inactive; gsp antag: inconclusive; RXFP1 antag: -20.2; RXFP1 ag: -1.0%

What do the screens show for `COc1ccc(CNC(=O)Cn2c(SCC(=O)Nc3ccc(C)c(C)c3)nc3ccccc32)cc1`?
RXFP1 antag: -0.2; RXFP1 ag: 1.2%

Results for CCc1cc2c(=O)c(-c3ccc4c(c3)OCCO4)coc2cc1OS(C)(=O)=O ?
gsp ag: -15.9%[15.4 µM]; pAkt inh: inactive; gsp antag: inconclusive; RXFP1 antag: -84.4*; RXFP1 ag: -2.4%

How did CCc1ccc(CN2CCc3nc(Nc4ccccc4)ncc3C2)cc1 do in these assays?
RXFP1 antag: -65.2*; RXFP1 ag: 1.9%
